The text below walks through data of PubChem BioAssay (NCI).

Assay in all cases: NCI-60 one-dose screen, 48 h (100 = growth as untreated, 0 = no growth, -100 = all killed)
Holding throughout (conditions): 10 µM unless noted

Test [1] deals with HCT-15 colon.
Test [2] concerns SNB-75 CNS.
Test [3] concerns SNB-19 CNS.
Test [4] concerns U251 CNS.
Test [5] relates to PC-3 prostate.
In test [6] the test system is SK-MEL-5 melanoma.
The test system of test [7] is UACC-62 melanoma.
For test [8], the system named is LOX IMVI melanoma.
In test [9] the test system is SK-MEL-28 melanoma.

About 83,000 compounds went through this panel and 20% of them were active in at least one assay; those are over-represented in the sample as a whole.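 48-hour exposure, single concentration, 96-well plates; percent growth endpoint where 0 means no net growth. Active: below 10.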 Unmarked numbers belong to inactive results. The source made the active and inactive calls.

Take `Cc1ccc(/C=C2\CN(C(=O)C(Cl)Cl)C/C(=C\c3ccc(C)cc3)C2=O)cc1`: the growth is -39.2% (active) in [1]; -30.2% (active) in [2]; -53.7% (active) in test [3]; -94.9% (active) in [4]; -49.3% (active) in test [5]; -81.8% (active) in test [6]. In addition, the growth in test [7] was -67.2% (active); in [8], -92.2% (active); in test [9] it was -56.1% (active).
Turning to `Cc1c2cnccc2c(C)c2c1c1cc(C3OCCCO3)ccc1n2C`, the growth in test [1] is 1.16% (active); in [2] it was -23% (active); in test [3], -3.48% (active); in [4], -1.98% (active); in test [5], 2.08% (active); in test [6], -95.8% (active). For the same compound, the growth in [7] is -43.6% (active); in [8], -23.6% (active); in test [9], -29.6% (active).
Consider `COc1cccc(/C=C2\COc3ccc(O)cc3C2=O)c1`, for which the growth is 40.6% in test [1]; 82.4% in [2]; 45.1% in test [4]; 76.8% in [5]; 96.6% in test [6]; 63.3% in test [7]. Further, the growth in test [8] was 18.7%; in test [9], 108%.
Regarding `CC1(C)O[C@H]2OC3CCC(=O)CC3(O)[C@H]2O1` (some centres not stated), the growth is 111% in [1]; 95.1% in test [2]; 107% in [3]; 96.5% in test [4]; 98.8% in [6]; 107% in [7]. The values for the growth in test [8] and in [9] were 96.7% and 120%, respectively.
`COc1cc(-c2nc(NC(C)=O)sc2-c2ccnc(NCCNS(=O)(=O)c3ccccc3)n2)ccc1Cl`: the growth in test [1] is 31.7%; in [2] it was 15.7%; in test [3], 53.9%; in test [4], 31.5%; in test [5], 16.3%; in [6], 1.64% (active). For the same compound, the growth in test [7] is 23%; in test [8], 32.1%; in test [9] it was 35.6%.
As to `COc1cc(N2C(=O)[C@H](c3ccccc3)C2c2ccc(SC)cc2)cc(OC)c1OC` (some centres not stated), the growth was 1.35% (active) in [1]; 69.4% in [2]; 30.8% in test [3]; 7.35% (active) in test [4]; 17.7% in test [5]; -20.7% (active) in test [6]. For the same compound, the results for the growth in test [7], in test [8] and in test [9] were 7.64% (active), 13.4% and 60.9%, respectively.
Consider `CCCCCCCCNc1cc2c3c(c1)CCCN3CCC2`, for which the growth is 17.9% in test [1]; 35.9% in test [2]; 17.5% in test [3]; 15.5% in [4]; -0.993% (active) in test [5]; -71.8% (active) in test [6]. The figures for the growth in test [7], in test [8] and in [9] were 27.8%, 2.21% (active) and 48.9%, respectively.
`Clc1ccc(-c2nc(-c3c[nH]c4ncccc34)cs2)cc1`: the growth was 98.7% [100 µM] in [1]; -11.3% [100 µM] (active) in test [2]; 48.7% [100 µM] in test [3]; 16.2% [100 µM] in [4]; 43.9% [100 µM] in test [5]; 84.1% [100 µM] in test [6]. Moreover, the growth in test [7] is 71.2% [100 µM]; in [8], 62.6% [100 µM]; in test [9], 94% [100 µM].
As for `COc1ccc2cc(-c3cnc4nonc4n3)ccc2c1`, the growth is 22.7% in test [1]; 15.8% in test [2]; 37.7% in test [3]; 16.9% in test [4]; 25.5% in test [5]; 31.8% in test [6]. In addition, the growth is 2.86% (active) in test [7], 25.5% in test [8] and 86.3% in test [9].
With `CCN1C(=O)N(CC)C2C1NN=c1s/c(=C3\C(=O)N(CCc4ccccc4)c4ccccc43)c(=O)n12` (configuration not stated), the growth in test [1] was 10.7%; in test [2], -4.86% (active); in test [3] it was 23.3%; in test [4], 14.5%; in [5], 20.5%; in test [6] it was 7.69% (active). Further, the values for the growth in test [7], in test [8] and in test [9] were 28.1%, 10.9% and 43.6%, respectively.
Consider `O=C(N/N=C/c1ccc([N+](=O)[O-])cc1)c1ccc2nc(-c3ccc(Cl)cc3)[nH]c2c1`, for which the growth in [1] is 29.9%; in test [2], 69.3%; in [3] it was 52%; in test [4], 22.3%; in test [5], 21.4%; in test [6], 2.58% (active). The results for the growth in test [7], in [8] and in test [9] were 43.7%, -0.908% (active) and 45.3%, respectively.
For `CNC(=O)c1cc(Oc2ccc3nc(NC(=O)Nc4ccc(Cl)c(Cl)c4)sc3c2)ccn1`, the growth is 55% in [1]; -38.3% (active) in test [2]; 74.9% in [3]; 24% in test [4]; -24.7% (active) in [5]; 72.7% in test [6]. In addition, the growth in [7] is 75.8%; in test [8], -91.9% (active); in [9], 41.4%.
In the case of `COc1ccc2nc3ccccc3c(NCc3ccccc3)c2c1`, the growth in test [1] was 13.1%; in test [2], 45.5%; in test [3], 24.2%; in test [4] it was 22.9%; in [5], 28.6%; in test [6], 18.8%. Also, the values for the growth in [7], in [8] and in test [9] were 45.9%, -31.1% (active) and 49.7%, respectively.
Regarding `COc1cc2c(/C=C3\C(=O)Nc4ccccc43)c(C(=O)O)[nH]c2cc1C`, the growth in [1] is 105%; in [2], 66.3%; in test [3], 113%; in test [4], 96.4%; in test [5], 79.8%; in test [6], 109%. Further, the growth was 84.3% in [7], 92.7% in test [8] and 81.6% in test [9].
On to `CCCCC(=O)Nc1ncc(Cc2ccccc2Cl)s1`, for which the growth in test [1] was 24.8%; in [2], 25.3%; in [3], 48.7%; in test [4], 32%; in test [5], 68.8%; in test [6] it was 37.6%. For the same compound, the growth in test [7] was 32.4%; in test [8], 40.2%; in [9], 57.7%.
Consider `Cc1cc(N2CCCCC2)nc(N2CCN(CC(=O)Nc3ccc4c(ccn4Cc4ccccc4)c3)CC2)n1`, for which the growth in test [1] is 48.1%; in [2] it was 66.4%; in test [3], 70%; in test [4], 40.3%; in test [5], 38.7%; in test [6], 57.6%. Also, the growth in test [7] was 56.5%; in test [8], 60.7%; in test [9] it was 73.7%.
Take `CCN(C(=O)N1CCN(c2cc3c(cc2F)c(=O)c(C(=O)O)cn3C2CC2)CC1)c1nc(-c2ccc(C)cc2)cs1`: the growth in test [1] was 8.05% (active); in [2] it was 30.5%; in test [3], 18.8%; in [4], 16.3%; in test [5], 10.8%; in test [6], -32.8% (active). Also, the growth in test [7] was -3.01% (active); in test [8] it was 7.36% (active); in test [9], 34.1%.
With `O=C(CBr)CN1C(=O)c2ccccc2C1=O`, the growth in [1] was 110%; in test [2], 93.5%; in test [3], 115%; in test [4] it was 101%; in test [5], 102%; in test [6], 111%. Further, the growth in [7] was 102%; in test [8], 94.7%; in test [9], 101%.
`CCOC(=O)c1c(C)c2c(n1C)CSc1cc(S(=O)(=O)c3ccccc3)c(=O)[nH]c1-2`: the growth in test [1] was 24.7% [100 µM]; in test [2], 32.1% [100 µM]; in test [3] it was 43.3% [100 µM]; in test [4], 35.7% [100 µM]; in test [5], 15.9% [100 µM]; in test [6] it was -6.57% [100 µM] (active). Moreover, the growth in [7] was 1.08% [100 µM] (active); in [8] it was 31.9% [100 µM]; in test [9], 41% [100 µM].
Regarding `O=C(NCc1ccccc1O)c1cccc2ccccc12`, the growth was 68.9% in test [1]; 66.5% in test [2]; 69.3% in [3]; 81.6% in test [4]; 52.5% in test [5]; 60.1% in [6]. Further, the growth in test [7] is 37.9%; in test [8], 79.6%; in [9], 71.5%.
With `CN(C)c1ccc(-c2cc(-c3ccc(Nc4nc(Nc5ccc(Cl)cc5)nc(Nc5ccc(Cl)cc5)n4)cc3)nc(N)c2C#N)cc1`, the growth in test [1] is 75.9%; in test [2], 83.8%; in test [3], 97.8%; in [4] it was 63.3%; in [5] it was 57.7%; in [6], 66.7%. The results for the growth in [7], in test [8] and in test [9] were 91%, 72.7% and 88.7%, respectively.
As for `COc1ccc(-c2cn(-c3ccc(Cl)cc3)c(SCC(=O)c3ccc([N+](=O)[O-])cc3)n2)cc1`, the growth in test [1] is 92.7%; in test [2], 39%; in test [3] it was 52.3%; in test [4], 60.6%; in [5] it was 73.7%; in test [6], 88.2%. Also, the growth in [7] is 68.7%; in [8], 89.1%; in test [9], 95.8%.
For the compound `C=CC(=O)NCCOc1cccc(Nc2cc(NCCCNC(=O)C3CCC3)c(Br)cn2)c1`, the growth in test [1] was 1.43% (active); in [2] it was -69.2% (active); in [3], 5.36% (active); in test [4] it was 0.984% (active); in test [5] it was 5.12% (active); in test [6], -41.4% (active). Moreover, the growth in test [7] is -34.7% (active); in test [8], -25.3% (active); in test [9], -11.9% (active).
With `O=C(/C=C\c1ccco1)/C=C/c1ccco1`, the growth in test [1] was 105%; in [2] it was 94.5%; in test [3] it was 105%; in test [4], 104%; in test [5] it was 95.6%; in test [6], 101%. Moreover, the growth in test [7] is 100%; in [8], 96.8%; in [9], 110%.
Take `CC[C@H](CC[C@@H](C)[C@H]1CC[C@H]2[C@@H]3CC[C@@H]4CC(=O)/C(=C\c5ccncc5)C[C@]4(C)[C@H]3CC[C@]12C)C(C)C`: the growth in [1] is 102%; in [2] it was 99.4%; in [3], 99.2%; in [4] it was 96.3%; in [5] it was 92.6%; in test [6], 100%. Also, the growth is 94.5% in test [7], 95.7% in test [8] and 107% in test [9].
Turning to `O=C(NCc1ccc2c(c1)OCO2)NCC1CCCC(CNC(=O)NCc2ccc3c(c2)OCO3)C1` (configuration not stated), the growth in test [1] was 99.2%; in [2], 97.3%; in [3] it was 87.7%; in test [4] it was 103%; in [5], 102%; in [6], 102%. The growth was 95.8% in test [7], 97.9% in test [8] and 114% in test [9].
